Screens from PubChem.
3CLpro inhibitor – SARS-CoV 3CLpro protease inhibition | recombinant SARS-CoV 3CLpro, quenched FRET peptide cleavage | inhibition, % at 6 µM | 0.14% of 290,000 active | AID 1706; in the data active means inhibition above about 12%
DUSP3 inh – inhibitors of human VHR1 phosphatase (DUSP3); recombinant VHR phosphatase, pNPP absorbance; inhibition, % at 13.3 µM; 0.52% of 290,000 active; in the data active means inhibition above about 50%
Target sequence (P51452 whole entry, looked up): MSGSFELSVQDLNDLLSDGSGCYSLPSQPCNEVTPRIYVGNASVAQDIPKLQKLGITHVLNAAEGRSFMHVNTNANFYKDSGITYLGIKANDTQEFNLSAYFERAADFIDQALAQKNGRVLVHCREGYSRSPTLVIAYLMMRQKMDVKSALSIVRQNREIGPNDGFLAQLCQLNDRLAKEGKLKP
CCHF vOTU inh – blocks the CCHF virus ovarian tumor domain protease; 0.55% of 370,000 active; CCHFV vOTU protease, Pep-AMC fluorescence; inhibition, % at 11.5 µM; further: 0% = vehicle wells with enzyme and 100% = no enzyme wells
RecA splice inh – inhibitors of M. tuberculosis RecA intein splicing | AID 2221 | P9WHJ3 | 0.75% of 290,000 active | cell-free RecA intein splicing, fluorescence | inhibition, % (test concentration not listed); in the data active means inhibition above about 30%;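 further: 0% = vehicle wells and 100% = reference inhibitor control wells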
GDH-TPI inh – inhibits GDH-TPI coupling enzymes, artifact for Mtb FBA screen; inhibition, % at 4.8 µM; AID 588335; GDH-TPI coupled enzyme counterscreen, NADH absorbance; 1.2% of 360,000 active;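 further: 0% = DMSO wells and 100% = wells lacking the enzyme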
Mtb FBA inh – Mtb fructose-bisphosphate aldolase inhibition; 2.3% of 360,000 active; inhibition, % at 1 µM; AID 588726; purified M. tuberculosis FBA, fluorescence read-out; in the data active means inhibition above about 27%;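 further: 0% = vehicle and 100% = reference inhibitor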
Target sequence (P9WQA3 whole entry, looked up): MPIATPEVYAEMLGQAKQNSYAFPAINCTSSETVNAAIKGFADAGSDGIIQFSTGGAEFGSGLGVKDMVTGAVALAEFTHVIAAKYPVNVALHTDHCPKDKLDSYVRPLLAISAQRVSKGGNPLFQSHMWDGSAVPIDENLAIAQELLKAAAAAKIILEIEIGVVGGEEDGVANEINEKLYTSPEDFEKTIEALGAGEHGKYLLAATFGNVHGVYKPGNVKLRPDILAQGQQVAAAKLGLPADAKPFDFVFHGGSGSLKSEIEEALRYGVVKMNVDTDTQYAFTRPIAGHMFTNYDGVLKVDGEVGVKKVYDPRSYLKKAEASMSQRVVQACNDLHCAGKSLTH
GFP chromo cs – counter-screen: blocks GFP chromophore formation | cell-free GFP chromophore formation, fluorescence | AID 434968 | EC50, µM | shares compounds with RecA splice inh | 83% of 2,100 active; call rule not given here
* marks the source's active call; other numbers are inactive results. An excerpt weighted towards active compounds, which were near 4.7% of everything screened. Unless noted, no stated cut-off is given here; in the data, active means inhibition above about 30%; inactive means the rest.

How did Clc1ccc(-c2nnc3n2N=C(c2ccc(-c4ccccc4)cc2)CS3)c(Cl)c1 do in these assays?
CCHF vOTU inh: 7.9

Results for O=C(NCCC1=CCCCC1)c1ccc(-n2cncn2)c([N+](=O)[O-])c1 ?
CCHF vOTU inh: -6.0; RecA splice inh: -3.6; GDH-TPI inh: 13.5; Mtb FBA inh: 2.5

How did O=C1[C@H](c2ccccc2)[C@@H](c2ccncc2)N1c1ccncc1 do in these assays?
CCHF vOTU inh: -0.9

What do the screens show for `O=C(Nc1cccnc1)c1ccc(COc2cc(Cl)ccc2Cl)o1`?
3CLpro inhibitor: -4.7; DUSP3 inh: 20.0; CCHF vOTU inh: 3.1; RecA splice inh: -3.2; GDH-TPI inh: -5.0; Mtb FBA inh: -1.7

What do the screens show for `CC1=NNC(=O)C1C(c1ccc(Cl)cc1)C(C#N)C#N` (stereo unspecified)?
3CLpro inhibitor: 3.2; DUSP3 inh: -10.3; CCHF vOTU inh: 11.7; RecA splice inh: 84.8*; GDH-TPI inh: 0.8; Mtb FBA inh: 0.8; GFP chromo cs: 11.2*

Results for CN(C)C(=O)C[C@H]1C[C@@H]2c3cc(NC(=O)NC4CCCC4)ccc3O[C@@H]2[C@@H](CO)O1 ?
CCHF vOTU inh: -2.7

How did CCOC(=O)c1nn(-c2cccc(Cl)c2)c2nc(CC(C)C)c(C#N)c(=O)n12 do in these assays?
3CLpro inhibitor: -5.0; DUSP3 inh: 13.6; CCHF vOTU inh: 4.1; RecA splice inh: -1.0; GDH-TPI inh: 0.3; Mtb FBA inh: 4.8

What do the screens show for `COc1ccc(C(=O)/C=C/Sc2nc3ccccc3o2)cc1`?
3CLpro inhibitor: 3.8; DUSP3 inh: -17.9; CCHF vOTU inh: -12.3; RecA splice inh: 45.8*; GDH-TPI inh: 10.7; Mtb FBA inh: -0.3; GFP chromo cs: >38

Results for CCCSc1cc(NCCOC(=O)CCC)c([N+](=O)[O-])c2nonc12 ?
3CLpro inhibitor: 3.1; DUSP3 inh: 21.2; CCHF vOTU inh: 11.2; RecA splice inh: 60.3*; GDH-TPI inh: 12.4; Mtb FBA inh: -3.5; GFP chromo cs: 9.9*

What do the screens show for `CCOC(=O)C1CCCN(C(=O)c2cc3ccccc3oc2=O)C1` (stereo unspecified)?
3CLpro inhibitor: 2.9; DUSP3 inh: 2.1; CCHF vOTU inh: -6.4; RecA splice inh: -0.6; GDH-TPI inh: 18.5; Mtb FBA inh: 1.3

How did Cc1ccc(NC(=O)Cc2ccc(F)cc2)c(S(=O)(=O)N2CCOCC2)c1 do in these assays?
CCHF vOTU inh: -0.8

Results for COc1ccc(N2C(=O)C(Cl)=C(Oc3cccc(OC)c3)C2=O)cc1 ?
3CLpro inhibitor: 3.3; DUSP3 inh: 3.0; RecA splice inh: 38.8*; GDH-TPI inh: 4.7; Mtb FBA inh: -2.0; GFP chromo cs: 20.2*

Results for Cc1c(Cl)cccc1NC(=O)[C@@H](NC(=O)c1ccccc1Cl)C(C)C ?
3CLpro inhibitor: -3.6; DUSP3 inh: -10.0; CCHF vOTU inh: 5.8; RecA splice inh: -0.6; GDH-TPI inh: -2.8; Mtb FBA inh: -0.1

What do the screens show for `COc1ccc(/C=C/C(=O)NC(=S)NNC(=O)c2cc(OC)c(OC)c(OC)c2)cc1`?
3CLpro inhibitor: 8.3; DUSP3 inh: 6.2; CCHF vOTU inh: -0.8; RecA splice inh: 0.8; GDH-TPI inh: 17.7; Mtb FBA inh: -0.6

Results for CCCCCC(=O)N1C[C@@H](O)[C@H](n2cc(C3CC3)nn2)C[C@@H]1c1ccc(C)cc1 ?
CCHF vOTU inh: 9.5; GDH-TPI inh: 9.9; Mtb FBA inh: 0.6

Results for CCN(CC)C(=O)C1=C(C)N(Cc2ccc(C(C)(C)C)cc2)C(=O)C(CC(=O)NCCCN(C)C)C1 (stereo unspecified) ?
CCHF vOTU inh: -2.2; GDH-TPI inh: 8.1; Mtb FBA inh: 3.2

What do the screens show for `C/C(CC(=O)Nc1ccccn1)=N\NC(=O)Cc1cccc2ccccc12`?
3CLpro inhibitor: -3.2; DUSP3 inh: -0.9; CCHF vOTU inh: -2.5; RecA splice inh: 87.3*; GDH-TPI inh: 5.6; Mtb FBA inh: -2.8; GFP chromo cs: 8.65*

What do the screens show for `Cc1ccccc1-n1ncc2c([N+](=O)[O-])cc([N+](=O)[O-])cc21`?
3CLpro inhibitor: -6.1; DUSP3 inh: 42.0; CCHF vOTU inh: -7.6; RecA splice inh: 85.2*; GDH-TPI inh: 15.2; Mtb FBA inh: 0.7; GFP chromo cs: 5.79*

How did C/C(CC(=O)Nc1cc(C)ccn1)=N\NC(=O)C(=O)NC(C)C do in these assays?
3CLpro inhibitor: 2.9; DUSP3 inh: 14.4; CCHF vOTU inh: -14.4; RecA splice inh: 63.6*; GDH-TPI inh: 5.7; Mtb FBA inh: 7.9; GFP chromo cs: 39.2*

How did C/C(CC(=O)Nc1ccc(Cl)cn1)=N\NC(=O)Cc1cccs1 do in these assays?
3CLpro inhibitor: -1.3; DUSP3 inh: 1.5; CCHF vOTU inh: 0.4; RecA splice inh: 62.4*; GDH-TPI inh: 2.6; Mtb FBA inh: 6.6; GFP chromo cs: 37*

How did CCC(=O)OCCNc1cc(Sc2nc3ccccc3s2)c2nonc2c1[N+](=O)[O-] do in these assays?
3CLpro inhibitor: 1.7; DUSP3 inh: 27.3; CCHF vOTU inh: 22.0; RecA splice inh: 50.0*; GDH-TPI inh: 11.2; Mtb FBA inh: -10.9; GFP chromo cs: 4.24*

How did O=[N+]([O-])c1cc(-c2ccc(C(=S)N3CCOCC3)o2)ccc1Cl do in these assays?
3CLpro inhibitor: -2.6; DUSP3 inh: 22.5; CCHF vOTU inh: 8.7; RecA splice inh: 30.9*; GDH-TPI inh: 5.1; Mtb FBA inh: -1.3; GFP chromo cs: 17.6*

Results for O=C1C2C3C=CC(C4CC34)C2C(=O)N1c1cccc2ccccc12 (stereo unspecified) ?
3CLpro inhibitor: 6.9; DUSP3 inh: 3.6; CCHF vOTU inh: 7.5; RecA splice inh: 2.5; GDH-TPI inh: 0.0; Mtb FBA inh: 0.6

Results for COCCNC(=O)C(c1ccc(C)o1)N(Cc1ccc(OC)cc1)C(=O)Cn1nnc2ccccc21 (stereo unspecified) ?
3CLpro inhibitor: -1.1; DUSP3 inh: 23.4; CCHF vOTU inh: 11.9; RecA splice inh: -1.0; GDH-TPI inh: -0.8; Mtb FBA inh: -3.9

Results for NS(=O)(=O)c1ccc(-c2cccc(/C=C3\SC(=O)NC3=O)c2)cc1 ?
3CLpro inhibitor: -0.6; DUSP3 inh: 25.1; CCHF vOTU inh: 9.7; RecA splice inh: 3.3; GDH-TPI inh: 29.1; Mtb FBA inh: -1.2

How did Cc1cc[n+](C2=C([O-])c3ccccc3C(=O)/C2=N\S(=O)(=O)c2cccs2)cc1C do in these assays?
3CLpro inhibitor: 1.9; DUSP3 inh: 8.5; CCHF vOTU inh: 19.1; RecA splice inh: 32.0*; GDH-TPI inh: 3.8; Mtb FBA inh: -0.9; GFP chromo cs: 6.67*

How did CCC(C)Sc1cc(-c2nc3cc(C)ccn3c2NC2CCCCC2)ccc1OC (stereo unspecified) do in these assays?
CCHF vOTU inh: 19.6; GDH-TPI inh: -0.4; Mtb FBA inh: 20.0

What do the screens show for `Cc1ccc(C(=O)OCn2ncc(Cl)c(Cl)c2=O)cc1`?
3CLpro inhibitor: 3.1; DUSP3 inh: 16.4; CCHF vOTU inh: -3.9; RecA splice inh: 74.9*; GDH-TPI inh: 4.1; Mtb FBA inh: -1.1; GFP chromo cs: 6.36*
